# This is a sample that favours compounds with a hit; in the whole collection about 1.7% have one here.
# PTHR1 ag: agonists of human PTHR1 parathyroid hormone receptor; Q03431; HEK293 GP2 PTHR1 cells, GloSensor cAMP luminescence, 1 h; Potency, µM (doses to about 115 µM), actives largely listed as activators; 410,000 compounds, 0.075% hits; AID 743266; further: nearly all actives have a fitted effect of over 55% in size
# Target sequence (Q03431 whole entry, looked up): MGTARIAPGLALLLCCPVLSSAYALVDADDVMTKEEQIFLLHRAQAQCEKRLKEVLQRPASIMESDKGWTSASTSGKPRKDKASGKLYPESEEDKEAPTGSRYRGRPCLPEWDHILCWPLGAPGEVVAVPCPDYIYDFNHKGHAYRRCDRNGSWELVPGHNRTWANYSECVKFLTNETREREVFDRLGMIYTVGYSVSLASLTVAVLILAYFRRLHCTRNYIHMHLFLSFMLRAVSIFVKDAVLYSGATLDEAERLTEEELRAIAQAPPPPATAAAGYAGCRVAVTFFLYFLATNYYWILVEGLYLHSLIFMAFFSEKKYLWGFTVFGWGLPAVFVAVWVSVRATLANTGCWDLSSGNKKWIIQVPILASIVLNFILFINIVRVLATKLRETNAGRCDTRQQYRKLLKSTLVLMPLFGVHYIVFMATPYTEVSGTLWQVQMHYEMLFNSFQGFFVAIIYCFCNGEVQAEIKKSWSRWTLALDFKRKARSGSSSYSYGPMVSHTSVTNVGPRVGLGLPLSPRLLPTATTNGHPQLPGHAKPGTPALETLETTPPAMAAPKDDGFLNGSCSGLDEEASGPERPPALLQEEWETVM
#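 HEK-293-derived GP2 cells expressing PTHR1 and a GloSensor cAMP reporter, 3,000/well, plated overnight, given luciferin plus IBMX (each 0.5 mM as added) for 1 h at 37 °C, then compound for 1 h at 37 °C. Luminescence was read after 15 min at room temperature.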
# GLP1R ag: activates the human GLP-1 receptor. Potency, µM (highest dose often 45.6 µM), most hits filed as activators. 380,000 compounds, 0.007% hits. P43220. AID 624172. HEK293 GLP-1R CRE-luciferase, luminescence, 4-6 h; cells express a hypersensitive GLP-1R form
# GLP1R cytotox: cytotoxicity in counter-screen for GLP-1R inverse agonists; Potency, µM (series often up to 38.3 µM), most hits filed as inhibitors; 410,000 compounds, 0.13% hits; HEK293 cAMP-luciferase reporter cells, luminescence, 24 h; AID 624418;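 further: loss of luciferase light is scored as toxicity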
#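 Step one: seed cells (200 cells/uL, DMEM with 10% Nu serum, 1% pen-strep). Step two: 12-hour incubation at 37 deg C. Step three: pin 23 nL compound, incubate 24 hr. Step four: add luciferase reagent, read luminescence 12 min later.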
# GLP-1R inv ag: GLP-1 receptor (human) inverse agonism | HEK293 GLP-1R CRE-luciferase, luminescence, 24 h; GLP-1R form is constitutively active | P43220 | 410,000 compounds, 1.6% hits | Potency, µM (doses to about 38.3 µM), usual class: inhibitors; further: nearly all actives have a fitted effect of over 55% in size
#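 Using stably transfected HEK293 (constitutively active GLP-1R, cAMP-luciferase reporter), compounds were incubated 24 hr and luciferase measured by luminescence.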
# Hits are given with their value; . = inactive; ? = inconclusive; / = not tested or not shown. The call rests on the fitted dose curve; in most records, active means well fitted curve in the direction sought with a large enough effect; inconclusive means small, poorly fitted or top-dose-only effect, or another doubt; inactive means no such curve, though single readings can be large; an effect the other way counts as inactive or inconclusive.
SMILES,PTHR1 ag,GLP1R ag,GLP1R cytotox,GLP-1R inv ag
Cc1cc2c(OCC(CNC(C)(C)C)OC(=O)c3ccccc3)cccc2[nH]1 (configuration not stated),/,.,/,/
CCN[C@@H]1CN(CCCOC)S(=O)(=O)c2sc(S(N)(=O)=O)cc21,/,.,/,/
COc1cc(NS(=O)(=O)c2ccc3c(c2)CCN3S(C)(=O)=O)cc(OC)c1,.,/,.,.
C#CC(=O)N(c1ccc(OC)c(OC)c1)C(C(=O)NC1CCCC1)c1cccs1 (configuration not stated),.,.,?,?
COc1ccc(Cl)cc1S(=O)(=O)N1CCN(C(=O)c2cc(-c3ccc(Br)cc3)n[nH]2)CC1,.,/,.,10µM
CN(C)CCCNC(=O)C(=O)Nc1ccc2c(c1)N(S(=O)(=O)c1cccs1)CCC2,.,.,.,.
CCCCc1cc2c(=O)c(C(=O)OC)c[nH]c2cc1OCc1ccccc1,/,.,/,/
CCOc1ccc(C2c3[nH]c4ccccc4c3CCN2C(=O)CSc2ccccc2)cc1 (configuration not stated),.,/,.,5.01µM
CC(C)(C)C1C/C(=C/c2ccccn2)C(=O)/C(=C/c2ccccn2)C1 (configuration not stated),.,.,?,?
COc1cc2c(Nc3ccc(Br)cc3F)ncnc2cc1OCC1CCN(C)CC1,/,.,/,/
CC1(C)O[C@@H]2C[C@H]3[C@H]4C[C@H](F)C5=CC(=O)C=C[C@@]5(C)[C@@H]4[C@H](O)C[C@]3(C)[C@]2(C(=O)CO)O1,/,.,/,/
COC(=O)c1cc(NCc2c(F)cccc2Cl)ccc1N1CCOCC1,2.51µM,.,.,.
Cc1ccc(CCNC(=O)c2c(C)nn(-c3ccc(F)cc3)c2-n2cccc2)cc1,.,.,.,6.31µM
COc1cc2c(cc1NC(=O)Nc1ccccc1)oc1ccccc12,.,.,.,?
O=C(C1CCC(=O)N(C2CC2)C1)N1CCC(Oc2ccccc2F)CC1 (configuration not stated),.,.,.,.
CN1C(=O)Cc2cc(S(=O)(=O)CCC(=O)N3CCN(c4cccc(Cl)c4)CC3)ccc21,.,/,.,.
CSc1ccc(CCNC(=O)Cn2ccc3cc(S(=O)(=O)N4CCCCCC4)ccc32)cc1,.,/,.,?
O=C(Cc1ccc(Cl)c(Cl)c1)Nc1ccccc1N1CCCC1,.,.,.,10µM
Cc1cccc2nc(-c3ccccc3)nc(N3CCC(O)(c4ccc(Cl)cc4)CC3)c12,.,.,.,3.5µM
CCCCOc1ccc(C(=O)Nc2ccc3c(c2)N(C(C)=O)CCC3)cc1,.,/,.,1.12µM
O=C(CCc1ccccc1)N1CCc2c([nH]c3ccccc23)C1c1ccc(Cl)cc1 (configuration not stated),.,/,.,?
CC#CC[C@@H](C)[C@@H](O)/C=C/[C@H]1[C@H]2c3cccc(CCCC(=O)O)c3O[C@H]2C[C@@H]1O,/,.,/,/
CC1CCCCC1NC(=S)Nc1ccc(Cl)cc1Cl (configuration not stated),.,.,?,11.2µM
O=[N+]([O-])c1ccc(NCCCNS(=O)(=O)c2ccc(Cl)cc2)c(Cl)c1,.,.,.,11µM
CCC12C(=O)C(CC)(C(c3ccccc3)=C1c1ccccc1)[C@@H]1C(=O)N(c3ccccc3)C(=O)C12 (some centres not stated),.,.,.,3.2µM
SMILES,PTHR1 ag,GLP1R ag,GLP1R cytotox,GLP-1R inv ag
COc1ccc(CCC(C)NCCc2ccc(Cl)cc2Cl)cc1 (configuration not stated),.,.,?,10µM
CCNC(=O)C1CCCN(C(=O)c2ccc(C(=O)OC)cc2)CC1 (configuration not stated),.,.,.,.
O=C(/C=C/c1ccc(Cl)cc1Cl)Nc1cccc(S(=O)(=O)NC2=NCCCCC2)c1,.,.,.,10µM
COc1cccc(-c2csc(N3CCN(C(=O)Nc4ccccc4Cl)CC3)n2)c1,.,.,.,?
Cc1ccc(-n2c(-c3ccccc3)n[nH]c2=S)c(C)c1,.,.,10µM,?
CCOc1ccc(CNC(=O)c2oc3c(c2C)-c2nn(Cc4cccc(Cl)c4)cc2CC3)cc1,.,/,.,11.2µM
CC(C)(C)C1CCC2(CC1)C(C#N)=C(SCC(=O)NC1CCCCC1)NC(=O)C2C#N (configuration not stated),.,.,.,8.9µM
Cc1ccc(CN2C(=O)CSC2c2ccccc2F)cc1 (configuration not stated),.,.,.,10µM
COc1ccc(C)cc1NS(=O)(=O)c1ccc(NC(=O)CN(c2cc([N+](=O)[O-])ccc2C)S(C)(=O)=O)cc1,.,.,.,1.78µM
CN1CCN(CCCNC(=O)c2ccc(/C=C3\Sc4ccccc4N(Cc4ccc(F)cc4)C3=O)cc2)CC1,.,.,.,10µM

# Bioassay records from PubChem BioAssay.
